NadD block: blocks S. aureus nicotinate mononucleotide adenylyltransferase; actives 0.78% (n = 360,000); inhibition, % at 20 µM; AID 602399; purified NadD enzyme, colorimetric absorbance read-out; in the data active means inhibition above about 26%
rCAG binder: r(CAG) repeat RNA binding; TO-PRO-1 dye displacement fluorescence; inhibition, % at 3 µM; actives 1.3% (n = 370,000); AID 651821;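 active means inhibition above the plate cutoff, the mean of all test compounds on that plate plus 3 SD, cut at about 35% in these data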;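 further: 0% = DMSO alone and 100% = 100 µM mitoxantrone as full dye displacement; higher means more dye released from RNA so lower well fluorescence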
FAS TE block: inhibitors of human fatty acid synthase thioesterase domain. actives 0.67% (n = 360,000). recombinant FAS-TE, OMFH fluorogenic substrate, fluorescence endpoint. inhibition, % at 15 µM;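 active means compounds whose normalised, plate-corrected inhibition of enzyme fluorescence in the single-dose primary screen is 50% or more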;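 further: 0% = DMSO with enzyme and 100% = substrate without enzyme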
NR3A LBD binder: modulates the human NR3A ligand-binding domain. Tm shift relative to glycine control, % at 25 µM. NR3A LBD differential scanning fluorimetry, Tm shift; 0% = protein alone, 100% = glycine-bound protein. actives 2.5% (n = 340,000). AID 1259313;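 active means melting temperature shift of at least 10% of the positive control shift, at one fixed dose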
* = called active by the depositor; / = no result given. Only some compounds are listed: those with a hit (about 4.3% of all), similar ones and a draw of the others.

SMILES	NadD block	rCAG binder	FAS TE block	NR3A LBD binder
Fc1cc(Br)ccc1NC(=S)NCCc1ccccc1	-2	0	19	30*
CCOC(=O)N1CCN(C(=O)C[C@H]2C[C@@]3(C(=O)OC)C(=C[C@H](COCc4ccccc4)O[C@@H]3C)N(Cc3cccc4ccccc34)C2=O)CC1	/	12	/	/
O=C1OC(/C=C/c2ccccc2)=NC/1=C\c1cccnc1	2	2	-1	0
N#C/C(C(=O)Oc1ccccc1)=C1\C=Cc2ccccc2N1	1	4	43	20*
Cc1ccc(-c2noc(CCC(=O)Nc3ccc(C)cn3)n2)cc1	-1	-1	-5	11*
Cc1ccc(-n2c(=O)c3sccc3n(Cc3cc(=O)n4ccccc4n3)c2=O)cc1F	/	-2	/	/
O=C(C(=O)N1CCC(CNS(=O)(=O)Cc2ccccc2)CC1)c1cccs1	/	2	/	/
CC(C)C1=CC2C3C(C(C(C)C)=CC(=O)[C@@]3(C)O)C1C(=O)C2(C)O (some centres undefined)	/	1	/	/
COc1ccc(C(=O)N/N=C/c2cc3ccccc3[nH]c2=O)cc1	0	0	4	18*
CCCCNC(=O)C1(C(=O)C2CC2)CC(c2ccccc2C(F)(F)F)=NO1 (centres undefined)	/	0	/	/
O=[N+]([O-])c1cccc2c(Cl)ccnc12	0	1	4	0
CS(=O)(=O)N1CCN(c2ccccc2NC(=O)Nc2cccc(Cl)c2)CC1	-7	11	20	12*
COCCCN1C(=O)[C@H](CC(=O)N2CCSCC2)[C@]2(C(=O)OC)CCCCC=C12	/	4	/	/
CC(=O)NCCCOc1ccc([N+](=O)[O-])cc1Cl	-1	-4	2	10*
O=[N+]([O-])c1ccc(NCCOc2ccccc2Cl)nc1	-4	-1	18	16*
CC(/C=C1\SC(=O)N(CC(=O)Nc2ccc(O)cc2)C1=O)=C\c1ccccc1	7	19	11	10*
O=C(Nc1cccc(NC(=O)c2cccs2)c1)c1ccc(Br)o1	-7	6	5	16*
O=C(CSc1nnc(-c2cnccn2)n1-c1ccccc1)c1ccc(F)cc1	/	0	/	/
COc1cc2ccccc2cc1C(=O)N/N=C/c1ccc2c(c1)OCO2	2	3	15	12*
COc1ccc(Nc2nc(-c3cccc(OC)c3O)nc3ccccc23)cc1	16	29	29	11*
C[C@@H]1[C@@H](O)C[C@@]2(C[C@H](O)c3cc(Cl)cc(Cl)c3O2)O[C@H]1c1ccccc1Cl	/	0	/	/
O=C(CSc1nnc(NC(=O)C2CC2)s1)Nc1cccc(F)c1	-12	1	0	14*
Cc1cc2oc(C(=O)Nc3ccc(S(N)(=O)=O)cc3)c(C)c2cc1Cl	9	8	2	24*
CC(=O)Nc1ccc(NC(=O)Nc2cccc(Cl)c2)cc1	-3	2	2	34*
CC(=O)N1CCN(C(=O)c2ccc(S(=O)(=O)Nc3cccc(C(F)(F)F)c3)cc2)CC1	2	4	-3	/
SMILES	NadD block	rCAG binder	FAS TE block	NR3A LBD binder
C[C@H]1CCCN1c1cccc2c1S(=O)(=O)N1CC[C@H](C1)O2	/	2	/	/
Nc1ccc2nc(SCC(=O)Nc3ccc(N4CCOCC4)c(Cl)c3)sc2c1	18	8	-4	18*
Cc1cccc(-c2nnc(SCC(=O)Nc3ccc(-c4nc5ccc(C)cc5s4)cc3)n2Cc2ccco2)c1	/	24	/	/
NC(=S)N/N=C/c1ccc2ccccc2c1	8	5	-9	18*
CC(C)c1c(C(=O)N/N=C/c2ccccc2OCc2c(F)cccc2Cl)nnn1-c1nonc1N	24	3	31	13*
CCOC(=O)C1=C(C)OC(N)=C(C#N)C1c1ccsc1 (centres undefined)	-7	/	-6	11*
Clc1ccc(-c2c[nH]c3ccccc23)nn1	-3	3	-6	18*
Nc1[nH]c(C(=O)c2ccccc2)c(-c2ccc3c(c2)OCO3)c1C(=O)NCCc1c[nH]c2ccccc12	/	14	/	/
Cc1ccc(C(=O)N2CCOCC2)cc1S(=O)(=O)N1CCOCC1	-1	-3	-4	12*
O=S(=O)(c1ccc(NC(=S)NCCc2ccccc2)cc1)N1CCOCC1	-1	7	3	24*
O=C(O)c1c2c(nc3ccc(S(=O)(=O)N4CCC(C(=O)NCc5ccccc5)CC4)cc13)CCCC2	2	16	-6	/
CS(=O)(=O)c1ccc(C(=O)Nc2cccc(-c3nc4ccccc4[nH]3)c2)cc1	2	14	-4	13*
O=[N+]([O-])c1cc(C=NN2CCN(Cc3ccccc3Cl)CC2)ccc1Cl	/	1	/	/
Cc1ccc(/C=N/NC(=O)c2nnn(-c3nonc3N)c2CNc2ccccc2)cc1	12	13	1	35*
CC(C)(C)c1ccc(S(=O)(=O)N2CCN(C(=O)C(=O)c3cccc(C(F)(F)F)c3)CC2)cc1	/	3	/	/
Fc1ccc(-c2csc(Nc3ccccn3)n2)c(F)c1	-7	30	14	32*
COc1ccc(NC(=O)c2cc(-c3ccccc3)oc2C)cc1	-6	2	12	18*
C[C@H]1[C@H](c2ccccc2)Oc2cccc(NCCc3ccccc3)c2S(=O)(=O)N1Cc1cccc(Cl)c1	/	9	/	/
CC(C)S(=O)(=O)c1csc(NC(=O)Nc2cccc([N+](=O)[O-])c2)c1Cl	-10	7	25	29*
Nc1ccc(C(=O)N/N=C/c2c[nH]c3ccccc23)cc1	-6	0	-4	21*
CCCc1cc(C(N)=S)ccn1	5	2	-4	12*
COc1cc(/C=N/NC(=O)c2sc(N)c(C#N)c2C)ccc1O	-18	9	-6	15*
COc1ccc([C@H]2CC(=O)C=C(c3ccc4c(c3)OCCO4)C2)cc1	-11	-2	9	-2
CC1CCCN(S(=O)(=O)c2ccc(NC(=O)Cn3nnc(-c4ccccc4F)n3)cc2)C1 (centres undefined)	6	12	31	12*
CSc1ccccc1NC(=O)COc1ccc(Cl)cc1C	-1	-2	32	2
SMILES	NadD block	rCAG binder	FAS TE block	NR3A LBD binder
Cc1cccc(NC(=O)c2cc(-c3cc(C)cc(C)c3O)n[nH]2)c1	0	12	10	36*
O=C(Nc1ccc(F)cc1)OCc1cn(Cc2cc(F)cc(F)c2)nn1	/	1	/	/
O=C(Nc1ccc(S(=O)(=O)N2CCCC2)cc1)c1ccc(Cl)nc1	0	4	-3	-2
O=C(Nc1ccc(NC(=O)c2ccco2)cc1)c1ccc2c(c1)OCCO2	-1	-2	0	10*
COc1cccc2cc(C(=O)CS(=O)(=O)c3ccc(Cl)cc3)c(=O)oc12	8	47*	-6	0
CCOC(=O)Cc1c(Sc2ccccc2)c2ccccc2n1C	-4	-3	30	12*
O=C(Nc1c2c(nn1-c1ccccc1)CS(=O)C2)c1ccco1 (centres undefined)	-1	0	-4	17*
CCCC[C@H]1C2CC(OC(=O)Nc3cccc(C#N)c3)C(C2)[C@H]2CCCCN21 (some centres undefined)	/	5	/	/
